Assay results reported in PubChem BioAssay (EPA / NIEHS).
Some structures have more than one record in an assay (separate samples or runs), and their calls can disagree. Active and inactive are the calls of the source. Rule for the calls: active = hit-call score of the fitted dose curve at least 0.9, where 1 is the maximum; inactive = score below 0.9.

Key:
[1] = ATG_CRE_CIS: Attagene CIS-FACTORIAL HepG2 Assay for human cAMP Responsive Element (CRE) binding protein 3 (AID 2282926); conditions: HepG2 CRE cis-reporter, Attagene multiplexed mRNA; actives raise or lower the signal
Method in brief: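 Capillary electrophoresis of 6-FAM-labelled, HpaI-digested PCR products quantified reporter transcripts. These came from HepG2 transiently transfected with cis-element reporters and exposed to test chemicals for 24 hours, with DMSO defining baseline activity.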

[2] = molecular target: CCAAT/enhancer-binding protein beta (Homo sapiens) (UniProt P17676); experiment: ATG_C_EBP_CIS: Attagene CIS-FACTORIAL HepG2 Assay for human CCAAT/Enhancer Binding Protein (C/EBP) beta (AID 2282927); conditions: HepG2 Attagene cis-factorial transcription factor reporter; actives raise or lower the signal
Method in brief: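 Following a 24 h incubation with test chemical, transfected HepG2 cells yielded RNA whose reporter transcripts were quantified by RT-PCR and fluorescent capillary electrophoresis, with DMSO serving as baseline for bidirectional fitting.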

[3] = ATG_CMV_CIS: Attagene CIS-FACTORIAL HepG2 Assay for human CMV (Internal Marker) (AID 2282928); conditions: HepG2 CMV promoter reporter, transcription factor profiling; actives raise or lower the signal;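 note: endpoint acts as a background internal control marker rather than a target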
Method in brief: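 24 h chemical treatment, HepG2 with transient multi-reporter transfection; RNA → oligo(dT) RT → PCR → 6-FAM extension → HpaI digest → CE fluorescence. Bidirectional fit, DMSO negative control.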

[4] = ATG_DR4_LXR_CIS: Attagene CIS-FACTORIAL HepG2 Assay for human Liver X Receptor (LXR), DR4 submotif (AID 2282929); conditions: HepG2 Attagene DR4 cis-reporter, mRNA transcription; actives raise or lower the signal
Method in brief: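 Transiently transfected HepG2 liver cells; cis-regulated reporters; 24 h dosing. RT-PCR plus CE read-out of reporter mRNA. DMSO baseline, bidirectional curve fitting.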

[5] = molecular target: Aryl hydrocarbon receptor (Homo sapiens) (UniProt P35869); experiment: ATG_Ahr_CIS: Attagene CIS-FACTORIAL HepG2 Assay for human Aryl Hydrocarbon Receptor (Ahr) (AID 2282930); conditions: HepG2 AhR cis-factorial reporter transcription; actives raise or lower the signal
Method in brief: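 Values derive from bidirectional fitting against DMSO negative control. Underlying signal: cis-element reporter mRNA in transiently transfected HepG2, harvested 24 h post-dose and measured by RT-PCR plus capillary electrophoresis.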

[6] = ATG_AP_1_CIS: Attagene CIS-FACTORIAL HepG2 Assay for human Activator Protein 1 (AP-1) (AID 2282931); conditions: HepG2 Attagene cis-factorial AP-1 reporter mRNA; actives raise or lower the signal
Method in brief: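 We transfected HepG2 cells transiently with a set of cis-regulated reporter transcription units, dosed them for 24 h, and quantified reporter mRNA via RT-PCR and capillary electrophoresis, scoring gain or loss of signal relative to DMSO.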

[7] = ATG_AP_2_CIS: Attagene CIS-FACTORIAL HepG2 Assay for human Activator Protein 2 (AP-2) (AID 2282932); conditions: HepG2 AP-2 cis-reporter, Attagene transcription factor profiling; actives raise or lower the signal
Method in brief: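 Cells (HepG2) transfected with promoter-driven reporter constructs, treated 24 h. Total RNA reverse-transcribed, reporter cDNA PCR-amplified, FAM-labelled by primer extension, digested, resolved by capillary electrophoresis. Activity fitted both directions versus DMSO.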

[8] = ATG_BRE_CIS: Attagene CIS-FACTORIAL HepG2 Assay for human Bone Morphogenetic Protein (BMP) Response Element (BRE) (AID 2282933); conditions: HepG2 BMP response element reporter, Attagene transcription factor profiling; actives raise or lower the signal
Method in brief: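 Multiplexed cis-reporter assay, HepG2, 24 h exposure. mRNA from reporter units quantified via RT-PCR/CE; DMSO baseline; bidirectional curve fit.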

[9] = molecular target: Retinoic acid receptor alpha (Homo sapiens) (UniProt P10276); experiment: ATG_DR5_RAR_CIS: Attagene CIS-FACTORIAL HepG2 Assay for human Retinoic Acid Receptor Alpha (RARE), DR5 submotif (AID 2282934); conditions: HepG2 Attagene cis-factorial RARE DR5 reporter, mRNA; actives raise or lower the signal;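 for AC50: reporter responds to endogenous RAR alpha beta and gamma in HepG2 not RARA alone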
Method in brief: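 Endpoint fitted in both directions relative to DMSO as negative control. It reflects DR5 cis-element reporter mRNA induction in transiently transfected HepG2 cells, measured 24 h after dosing through RT-PCR and fluorescent capillary electrophoresis.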

[10] = molecular target: Transcription factor E2F1 (Homo sapiens) (UniProt Q01094); experiment: ATG_E2F_CIS: Attagene CIS-FACTORIAL HepG2 Assay for human E2F Transcription Factor 1 (AID 2282935); conditions: HepG2 Attagene cis-reporter, E2F reporter RNA transcripts; actives raise or lower the signal
Method in brief: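 First, HepG2 cells were transfected with reporter transcription units. Next, they were dosed for 24 h. Then RNA was isolated, converted to cDNA, PCR-amplified, FAM-labeled, HpaI-digested and analyzed by capillary electrophoresis.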

[11] = ATG_E_Box_CIS: Attagene CIS-FACTORIAL HepG2 Assay for human Enhancer Box (E-box) (AID 2282936); conditions: HepG2 E-box cis-reporter transcription, actives raise or lower the signal
Method in brief: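 Endogenous transcription factor activity was sensed in human HepG2 liver cells through transfected cis-promoter reporter units. After 24 h of dosing, total RNA was reverse-transcribed and reporter cDNA resolved by capillary electrophoresis.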

[12] = ATG_M_61_CIS: Attagene CIS-FACTORIAL HepG2 Assay for M61 Transcription Factor (Internal Marker) (AID 2282937); conditions: HepG2 Attagene CIS-FACTORIAL M61 internal marker reporter; actives raise or lower the signal
Method in brief: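 Multiplexed reporter mRNA assay, HepG2 human hepatoma cells, 24 h treatment. Signal: FAM-labelled, HpaI-digested RT-PCR fragments by CE. Fit: bidirectional, baseline DMSO.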

[13] = ATG_EGR_CIS: Attagene CIS-FACTORIAL HepG2 Assay for human Early Growth Response 1 (EGR1) (AID 2282938); conditions: HepG2 Attagene CIS-FACTORIAL EGR reporter mRNA; actives raise or lower the signal
Method in brief: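 Multiplexed cis-reporter system in human hepatoma HepG2 cells, transiently transfected. Cells are dosed for 24 h; reporter transcripts are amplified, fluorescently tagged and sized by capillary electrophoresis, with DMSO as negative control.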

[14] = ATG_M_19_CIS: Attagene CIS-FACTORIAL HepG2 Assay for M19 Transcription Factor (Internal Marker) (AID 2282939); conditions: HepG2 Attagene CIS-FACTORIAL M19 internal marker reporter; actives raise or lower the signal
Method in brief: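 Signals come from fluorescence of labelled reporter-specific PCR fragments resolved by capillary electrophoresis, following 24 h treatment of HepG2 cells transfected with cis-promoter reporter units; activity was fitted in both directions relative to DMSO.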

[15] = APR_HepG2_MitoticArrest_72hr: Apredica 72-hour HepG2 Assay for Mitotic Arrest (AID 2282918); conditions: high-content imaging, actives raise or lower the signal
Method in brief: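 HepG2 cells were exposed for 72 hr to compound at 0.39–200 uM (10 concentrations, duplicate) in 0.5% v/v DMSO, fixed in 3.7% formaldehyde, immunostained for phospho-histone H3 with Hoechst 33342 and imaged by high-content fluorescence; bidirectional fits versus DMSO.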

[16] = APR_HepG2_StressKinase_72hr: Apredica 72-hour HepG2 Assay for Stress Kinase (AID 2282921); conditions: HepG2 stress kinase (phospho-c-Jun) imaging, actives raise or lower the signal
Method in brief: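 After a 72 h compound treatment spanning 0.39 to 200 uM, formaldehyde-fixed cells are labelled for phosphorylated c-Jun and nuclei, imaged by automated fluorescence microscopy, and activity is fitted in both directions relative to DMSO controls.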

[17] = APR_HepG2_StressKinase_24hr: Apredica 24-hour HepG2 Assay for Stress Kinase (AID 2282922); conditions: HepG2 stress kinase (phospho-c-Jun) imaging, actives raise or lower the signal
Method in brief: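 After 24 hr compound treatment (up to 200 uM, final DMSO 0.5% v/v), HepG2 cells are fixed and multiplex-labeled; phospho-c-Jun intensity is captured by high-content fluorescence imaging and analyzed relative to DMSO.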

[18] = APR_HepG2_NuclearSize_72hr: Apredica 72-hour HepG2 Assay for Nuclear Size (AID 2282925); conditions: high-content imaging, actives raise or lower the signal
Method in brief: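 Compounds (0.39–200 uM, final DMSO 0.5%) were applied to HepG2 for 72 hr. Cells were then formaldehyde-fixed, permeabilized and labelled with Hoechst 33342. Nuclear diameter was quantified from six images per well.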

Measured: AC50

CCAAT/enhancer-binding protein beta (Homo sapiens), sequence (P17676 whole entry, looked up): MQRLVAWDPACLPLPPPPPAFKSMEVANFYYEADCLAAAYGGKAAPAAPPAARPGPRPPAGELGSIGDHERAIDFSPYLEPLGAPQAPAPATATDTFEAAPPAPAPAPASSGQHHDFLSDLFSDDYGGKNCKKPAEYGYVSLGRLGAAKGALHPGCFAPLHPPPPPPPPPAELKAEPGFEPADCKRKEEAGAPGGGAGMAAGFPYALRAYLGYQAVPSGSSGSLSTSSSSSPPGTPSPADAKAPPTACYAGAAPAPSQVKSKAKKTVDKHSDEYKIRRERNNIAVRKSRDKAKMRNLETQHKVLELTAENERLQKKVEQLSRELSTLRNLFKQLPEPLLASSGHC
Retinoic acid receptor alpha (Homo sapiens), sequence (P10276 whole entry, looked up): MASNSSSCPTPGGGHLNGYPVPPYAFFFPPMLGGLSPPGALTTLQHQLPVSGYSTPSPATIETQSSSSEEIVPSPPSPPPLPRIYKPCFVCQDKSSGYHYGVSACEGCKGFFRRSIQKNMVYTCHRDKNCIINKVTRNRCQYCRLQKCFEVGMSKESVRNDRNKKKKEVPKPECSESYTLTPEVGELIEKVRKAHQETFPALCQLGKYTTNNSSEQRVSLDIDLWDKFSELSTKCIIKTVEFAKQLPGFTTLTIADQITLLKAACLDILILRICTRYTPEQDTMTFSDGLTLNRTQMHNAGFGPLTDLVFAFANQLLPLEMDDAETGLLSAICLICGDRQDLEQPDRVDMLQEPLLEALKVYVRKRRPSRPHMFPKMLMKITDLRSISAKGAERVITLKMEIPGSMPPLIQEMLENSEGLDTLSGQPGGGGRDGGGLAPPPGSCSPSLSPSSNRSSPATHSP
Aryl hydrocarbon receptor (Homo sapiens), sequence (P35869 whole entry, looked up): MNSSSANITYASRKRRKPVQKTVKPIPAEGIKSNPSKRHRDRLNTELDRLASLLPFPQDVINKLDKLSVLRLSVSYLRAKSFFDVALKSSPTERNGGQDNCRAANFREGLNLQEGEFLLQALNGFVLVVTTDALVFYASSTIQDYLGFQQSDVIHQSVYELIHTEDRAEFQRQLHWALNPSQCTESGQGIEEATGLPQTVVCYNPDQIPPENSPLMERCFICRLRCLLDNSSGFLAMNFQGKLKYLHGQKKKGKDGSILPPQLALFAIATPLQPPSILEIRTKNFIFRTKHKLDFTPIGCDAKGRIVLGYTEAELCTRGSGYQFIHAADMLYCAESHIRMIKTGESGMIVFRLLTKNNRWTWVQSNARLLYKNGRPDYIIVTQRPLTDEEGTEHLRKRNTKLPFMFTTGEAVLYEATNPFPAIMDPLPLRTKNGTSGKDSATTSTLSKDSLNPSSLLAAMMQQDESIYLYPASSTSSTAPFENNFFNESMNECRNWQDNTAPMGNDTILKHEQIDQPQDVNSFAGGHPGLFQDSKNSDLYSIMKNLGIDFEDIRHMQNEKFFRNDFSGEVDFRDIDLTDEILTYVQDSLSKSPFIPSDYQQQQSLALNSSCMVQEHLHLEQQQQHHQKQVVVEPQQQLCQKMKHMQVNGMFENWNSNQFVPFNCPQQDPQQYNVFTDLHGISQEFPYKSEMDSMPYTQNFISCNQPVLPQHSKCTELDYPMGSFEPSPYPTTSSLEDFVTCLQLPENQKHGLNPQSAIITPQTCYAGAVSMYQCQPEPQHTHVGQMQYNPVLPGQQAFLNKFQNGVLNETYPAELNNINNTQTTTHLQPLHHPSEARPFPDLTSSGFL
Transcription factor E2F1 (Homo sapiens), sequence (Q01094 whole entry, looked up): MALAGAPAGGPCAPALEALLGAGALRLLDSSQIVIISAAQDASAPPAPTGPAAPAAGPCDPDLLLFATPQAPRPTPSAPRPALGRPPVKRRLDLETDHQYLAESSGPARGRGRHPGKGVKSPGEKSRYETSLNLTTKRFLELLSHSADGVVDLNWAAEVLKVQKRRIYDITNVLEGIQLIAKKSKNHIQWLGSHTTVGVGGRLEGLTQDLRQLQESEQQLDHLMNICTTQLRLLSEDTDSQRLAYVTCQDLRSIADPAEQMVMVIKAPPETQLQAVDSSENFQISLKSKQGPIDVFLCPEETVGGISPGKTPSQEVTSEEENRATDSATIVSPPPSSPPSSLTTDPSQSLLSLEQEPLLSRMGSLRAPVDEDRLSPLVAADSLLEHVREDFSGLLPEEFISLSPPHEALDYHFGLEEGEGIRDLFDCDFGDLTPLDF

BrCc1ccc(Br)cc1
active: [5] 60.9 µM
not listed: [15] | [16] | [17] | [18]
inactive: all other assays above

Clc1cccc(Cl)c1
inactive: all assays above

CCCCCCCCCCCCc1cccc(S(=O)(=O)O)c1
active: [9] 39.8 µM
not listed: [4] | [5]
inactive: all other assays above

Nc1ncn[nH]1
not listed: [15] | [16] | [17] | [18]
inactive: all other assays above

O=C(O)COc1cc(Cl)c(Cl)cc1Cl
not listed: [15] | [16] | [17] | [18]
inactive: all other assays above

C[C@]12CC[C@@H](O)C[C@@H]1CC[C@@H]1[C@@H]2CC[C@]2(C)C(=O)CC[C@@H]12
not listed: [15] | [16] | [17] | [18]
inactive: all other assays above

Nc1ccc(N)cc1
active: [1] 11.7 µM | [3] 24.3 µM | [6] 70.9 µM | [9] 37.5 µM
inactive: [1] | [2] | [3] | [6] | [7] | [8] | [9] | [10] | [11] | [12] | [13] | [14]

COc1ccccc1N
active: [5] 78.3 µM
inactive: [16] | [17] | [18] | [1] | [2] | [3] | [5] | [6] | [7] | [8] | [9] | [10] | [11] | [12] | [13] | [14]
